# Measured values from the supplement of paper PMC8728848.
# The entries come from a sample that favours the strongest signals as a whole.
# Assays:
# Assay in all cases: glycan array binding signal (z-score within array); higher = stronger binding
# Details in all cases: glycan notation: IUPAC condensed, linker removed
# Fuc(a1-2)Gal = target: Fuc(a1-2)Gal
# Outline: (§1)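 The binding signal is a Z-score computed within each array. Data were drawn from 3228 arrays in the Consortium for Functional Glycomics database, restricted to those with a known protein sequence. Scores were averaged over arrays of the same protein sequence at different concentrations or buffers, and over linkers, and negative values can be taken as non-binding.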
# Fuc(a1-2)Gal6S(b1-4)Glc = target: Fuc(a1-2)Gal6S(b1-4)Glc
# Outline: as §1
# [1] = target: Fuc(a1-3)[Gal(b1-4)]GlcNAc(b1-2)Man(a1-6)[Gal(b1-4)GlcNAc(b1-2)Man(a1-3)]Man(b1-4)GlcNAc(b1-4)GlcNAc
# Outline: as §1
# Fuc(b1-3)GlcNAc = target: Fuc(b1-3)GlcNAc
# Outline: as §1
# Gal(a1-3)Gal(b1-3)GlcNAc = target: Gal(a1-3)Gal(b1-3)GlcNAc
# Outline: as §1
# Gal(a1-4)Gal(b1-4)GlcNAc = target: Gal(a1-4)Gal(b1-4)GlcNAc
# Outline: as §1
# [2] = target: Gal(b1-3)GlcNAc(b1-3)Gal(b1-4)GlcNAc
# Outline: as §1
# [3] = target: Gal3S(b1-3)[Fuc(a1-4)]GlcNAc
# Outline: as §1
# Gal4S(b1-4)GlcNAc = target: Gal4S(b1-4)GlcNAc
# Outline: as §1
# Gal6S(b1-4)GlcNAc6S = target: Gal6S(b1-4)GlcNAc6S
# Outline: as §1
# GalNAc(a1-3)Gal = target: GalNAc(a1-3)Gal
# Outline: as §1
# [4] = target: GalNAc(b1-3)Gal(a1-4)Gal(b1-4)GlcNAc(b1-3)Gal(b1-4)Glc
# Outline: as §1
# Glc(a1-4)Glc = target: Glc(a1-4)Glc
# Outline: as §1
# [5] = target: GlcNAc(b1-3)[GlcNAc(b1-6)]GalNAc
# Outline: as §1
# GlcNAc3Prop(b1-4)GlcNAc = target: GlcNAc3Prop(b1-4)GlcNAc
# Outline: as §1
# Kdn(a2-3)Gal(b1-3)GlcNAc = target: Kdn(a2-3)Gal(b1-3)GlcNAc
# Outline: as §1
# [6] = target: Man(a1-2)Man(a1-2)Man(a1-6)[Man(a1-3)]Man
# Outline: as §1
# Man(a1-3)[Man(a1-6)]Man = target: Man(a1-3)[Man(a1-6)]Man
# Outline: as §1
# [7] = target: Man(a1-3)[Man(a1-6)]Man(a1-6)[Man(a1-2)Man(a1-3)]Man(b1-4)GlcNAc(b1-4)GlcNAc
# Outline: as §1
# [8] = target: Man(a1-3)[Man(a1-6)]Man(a1-6)[Man(a1-3)]Man(b1-4)GlcNAc(b1-4)GlcNAc
# Outline: as §1
# Man(a1-6)Man = target: Man(a1-6)Man
# Outline: as §1
# [9] = target: Neu5Ac(a2-3)Gal(b1-3)GalNAc(b1-4)[Neu5Ac(a2-3)]Gal(b1-4)Glc
# Outline: as §1
# [10] = target: Neu5Ac(a2-3)Gal(b1-3)GlcNAc(b1-3)Gal(b1-3)GlcNAc
# Outline: as §1
# [11] = target: Neu5Ac(a2-3)Gal(b1-3)[Fuc(a1-4)]GlcNAc
# Outline: as §1
# [12] = target: Neu5Ac(a2-3)Gal(b1-3)[Neu5Ac(a2-3)Gal(b1-4)]GlcNAc
# Outline: as §1
# [13] = target: Neu5Ac(a2-3)Gal(b1-3)[Neu5Ac(a2-6)]GalNAc
# Outline: as §1
# Neu5Ac(a2-3)Gal(b1-4)Glc = target: Neu5Ac(a2-3)Gal(b1-4)Glc
# Outline: as §1
# [14] = target: Neu5Ac(a2-3)Gal(b1-4)GlcNAc(b1-2)Man(a1-3)[Neu5Ac(a2-6)Gal(b1-4)GlcNAc(b1-2)Man(a1-6)]Man(b1-4)GlcNAc(b1-4)GlcNAc
# Outline: as §1
# [15] = target: Neu5Ac(a2-3)Gal(b1-4)GlcNAc(b1-3)Gal(b1-4)[Fuc(a1-3)]GlcNAc
# Outline: as §1
# [16] = target: Neu5Ac(a2-3)Gal(b1-4)GlcNAc6S
# Outline: as §1
# [17] = target: Neu5Ac(a2-3)Gal(b1-4)[Fuc(a1-3)]GlcNAc(b1-6)[Neu5Ac(a2-3)Gal(b1-3)]GalNAc
# Outline: as §1
# [18] = target: Neu5Ac(a2-3)Gal(b1-4)[Fuc(a1-3)]GlcNAc6S
# Outline: as §1
# [19] = target: Neu5Ac(a2-3)[GalNAc(b1-4)]Gal(b1-4)Glc
# Outline: as §1
# [20] = target: Neu5Ac(a2-6)Gal(b1-4)GlcNAc(b1-2)Man(a1-6)Man(b1-4)GlcNAc(b1-4)GlcNAc
# Outline: as §1
# [21] = target: Neu5Ac(a2-6)Gal(b1-4)GlcNAc(b1-2)Man(a1-6)[Man(a1-3)]Man(b1-4)GlcNAc(b1-4)GlcNAc
# Outline: as §1
# [22] = target: Neu5Ac(a2-8)Neu5Ac(a2-3)Gal(b1-4)Glc
# Outline: as §1
# [23] = target: Neu5Ac(a2-8)Neu5Ac(a2-8)Neu5Ac(a2-3)Gal(b1-4)Glc
# Outline: as §1
# [24] = target: Neu5Ac9Ac(a2-6)Gal(b1-4)GlcNAc
# Outline: as §1
# Neu5Gc(a2-3)Gal(b1-4)Glc = target: Neu5Gc(a2-3)Gal(b1-4)Glc
# Outline: as §1
binder,measurement,setting,value
"Spy0252 (Streptococcus pyogenes), Q9A1I9_STRP1 (protein) MNMKKLASLAMLGASVLGLAACGGKSQKEAGASKSDTAKTEITWWAFPVFTQEKAEDGVGTYEKKLIAAFEKANPEIKVKLETIDFTSGPEKITTAIEAGTAPDVLFDAPGRIIQYGKNGKLADLNDLFTEEFTKDVNNDKLIQASKAGDTAYMYPISSAPFYMALNKKMLKDAGVLDLVKEGWTTDDFEKVLKALKDKGYNPGSFFANGQGGDQGPRAFFANLYSSHITDDKVTKYTTDDANSIKAMTKISNWIKDGLMMNGSQYDGSADIQNFANGQTSFTILWAPAQPGIQAKLLEASKVDYLEIPFPSDDGKPELEYLVNGFAVFNNKDEQKVAASKTFIQFIADDKEWGPKNVVRTGAFPVRTSYGDLYKDKRMEKIAEWTKFYSPYYNTIDGFAEMRTLWFPMVQAVSNGDEKPEDALKAFTEKANKTIKKTQ",glycan array binding signal (z-score),Fuc(a1-2)Gal,-0.143
same,glycan array binding signal (z-score),Fuc(a1-2)Gal6S(b1-4)Glc,-0.255
same,glycan array binding signal (z-score),[1],-0.236
same,glycan array binding signal (z-score),Fuc(b1-3)GlcNAc,-0.263
same,glycan array binding signal (z-score),Gal(a1-3)Gal(b1-3)GlcNAc,-0.267
same,glycan array binding signal (z-score),Gal(a1-4)Gal(b1-4)GlcNAc,-0.203
same,glycan array binding signal (z-score),[2],-0.267
same,glycan array binding signal (z-score),[3],-0.259
same,glycan array binding signal (z-score),Gal4S(b1-4)GlcNAc,-0.249
same,glycan array binding signal (z-score),Gal6S(b1-4)GlcNAc6S,-0.268
same,glycan array binding signal (z-score),GalNAc(a1-3)Gal,-0.212
same,glycan array binding signal (z-score),[4],5.38
same,glycan array binding signal (z-score),Glc(a1-4)Glc,0.228
same,glycan array binding signal (z-score),[5],-0.259
same,glycan array binding signal (z-score),GlcNAc3Prop(b1-4)GlcNAc,0.218
same,glycan array binding signal (z-score),Kdn(a2-3)Gal(b1-3)GlcNAc,-0.248
same,glycan array binding signal (z-score),[6],-0.258
same,glycan array binding signal (z-score),Man(a1-3)[Man(a1-6)]Man,-0.267
same,glycan array binding signal (z-score),[7],-0.273
same,glycan array binding signal (z-score),[8],-0.271
same,glycan array binding signal (z-score),Man(a1-6)Man,-0.283
same,glycan array binding signal (z-score),[9],-0.256
same,glycan array binding signal (z-score),[10],-0.195
same,glycan array binding signal (z-score),[11],-0.279
same,glycan array binding signal (z-score),[12],-0.223
same,glycan array binding signal (z-score),[13],-0.085
same,glycan array binding signal (z-score),Neu5Ac(a2-3)Gal(b1-4)Glc,5.54
same,glycan array binding signal (z-score),[14],-0.259
same,glycan array binding signal (z-score),[15],6.21
same,glycan array binding signal (z-score),[16],-0.268
same,glycan array binding signal (z-score),[17],-0.157
same,glycan array binding signal (z-score),[18],-0.278
same,glycan array binding signal (z-score),[19],-0.266
same,glycan array binding signal (z-score),[20],-0.277
same,glycan array binding signal (z-score),[21],-0.26
same,glycan array binding signal (z-score),[22],7.23
same,glycan array binding signal (z-score),[23],7.09
same,glycan array binding signal (z-score),[24],-0.248
same,glycan array binding signal (z-score),Neu5Gc(a2-3)Gal(b1-4)Glc,5.2
